Source: PubChem BioAssay (EPA / NIEHS)
Inconclusive results are not listed. Calls of active or inactive are those of the source. The calls were made as follows, unless noted: active = hit-call score of the fitted dose curve at least 0.9, where 1 is the maximum; inactive = score below 0.9.

Assays:
[1] = target: Nuclear receptor subfamily 4 group A member 2 (Homo sapiens) (UniProt P43354); test: ATG_NURR1_TRANS: Attagene TRANS-FACTORIAL HepG2 Assay for human Nuclear Receptor Related Protein 1 (NURR1) (AID 2282985; active = hit-call score of the fitted dose curve at least 0.9, where 1 is the maximum); conditions: HepG2 Attagene TRANS reporter, mRNA readout
Outline: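 Measures transcriptional activation by an exogenous NR-Gal4 chimera in transfected HepG2 liver cells. After 24 h, reporter RNA is reverse-transcribed, amplified and resolved by capillary electrophoresis; DMSO defines baseline.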

[2] = target: Transcriptional activator Myb (Homo sapiens) (UniProt P10242); test: ATG_Myb_CIS: Attagene CIS-FACTORIAL HepG2 Assay for human Myeloblastosis (Myb) Proto-Oncogene Transcription Factor (AID 2282986); conditions: HepG2 Attagene CIS-FACTORIAL Myb reporter transcription; actives raise or lower the signal
Outline: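 After 24 h of compound dosing, total RNA from transfected HepG2 cells is reverse-transcribed and the reporter sequences amplified, labeled and separated by capillary electrophoresis. Values come from bidirectional fitting against DMSO.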

[3] = target: Nuclear respiratory factor 1 (Homo sapiens) (UniProt Q16656); test: ATG_NRF1_CIS: Attagene CIS-FACTORIAL HepG2 Assay for human Nuclear Respiratory Factor 1 (NRF1) Orphan Gene (AID 2282987); conditions: HepG2 NRF1 cis-element reporter, Attagene multiplex; actives raise or lower the signal
Outline: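 Measured: fluorescent reporter-specific RT-PCR products from transfected HepG2 cells, separated by capillary electrophoresis. Exposure lasted 24 h. Analysis used bidirectional curve fitting with DMSO as negative control.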

[4] = ATG_NFI_CIS: Attagene CIS-FACTORIAL HepG2 Assay for human Nuclear Factor I (NFI) (AID 2282989); conditions: HepG2 cis-regulatory reporter, NFI response element transcription; actives raise or lower the signal
Outline: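 HepG2 cells transiently transfected with cis-element-driven multiplexed reporter transcription units, dosed for 24 h. Reporter mRNA quantified by RT-PCR, fluorescent labelling, HpaI digestion and capillary electrophoresis; bidirectional fit versus DMSO baseline.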

[5] = target: Myc proto-oncogene protein (Homo sapiens) (UniProt P01106); test: ATG_Myc_CIS: Attagene CIS-FACTORIAL HepG2 Assay for human Myelocytomatosis (Myc) Proto-Oncogene Transcription Factor (AID 2282990); conditions: HepG2, Attagene cis-reporter transcription factor activity; actives raise or lower the signal
Outline: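 HepG2, transient MRTU transfection (cis promoters, endogenous TFs); 24 h dosing; TriZol RNA → oligo(dT) RT → PCR → 6-FAM primer extension → HpaI cut → CE. Bidirectional fit vs DMSO.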

[6] = ATG_NF_kB_CIS: Attagene CIS-FACTORIAL HepG2 Assay for human Nuclear Factor Kappa B (NF-kB) (AID 2282991); conditions: HepG2 Attagene cis-factorial NF-kB reporter mRNA; actives raise or lower the signal
Outline: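 Fluorescence of labelled RT-PCR products separated by capillary electrophoresis gives reporter mRNA levels from transfected HepG2 cells exposed 24 h; values are fitted in both directions relative to DMSO.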

[7] = ATG_NRF2_ARE_CIS: Attagene CIS-FACTORIAL HepG2 Assay for human Nuclear Factor Erythroid 2 Related Factor 2 (NFR2) response to Antioxidant Response Elements (ARE) (AID 2282992); conditions: HepG2 Attagene ARE/NRF2 reporter, transcription factor activity; actives raise or lower the signal
Outline: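 Using transiently transfected HepG2 cells exposed for 24 h, reporter mRNA levels were determined by RT-PCR with fluorescent primer extension and capillary electrophoresis, analysed for gain or loss of signal against DMSO.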

[8] = ATG_Oct_MLP_CIS: Attagene CIS-FACTORIAL HepG2 Assay for human Octamer-Binding Transcription Factor (Oct) (AID 2282993); conditions: HepG2 Attagene cis-factorial Oct reporter, mRNA; actives raise or lower the signal
Outline: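 HepG2 cells transiently transfected with cis-promoter-driven multiplexed reporter transcription units, dosed for 24 h. Reporter mRNA quantified by RT-PCR, fluorescent labelling, HpaI digestion and capillary electrophoresis; bidirectional fits versus DMSO baseline.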

[9] = target: Cellular tumor antigen p53 (Homo sapiens) (UniProt P04637); test: ATG_p53_CIS: Attagene CIS-FACTORIAL HepG2 Assay for human p53 Transcription Factor (AID 2282994); conditions: HepG2 p53 cis-element reporter, Attagene mRNA; actives raise or lower the signal
Outline: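 In HepG2 cells, reporter transcription units under cis-regulatory promoters were transiently introduced. Following 24 h treatment, RNA was processed to labelled, digested cDNA fragments read by capillary electrophoresis; fitting was bidirectional versus DMSO.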

[10] = BSK_3C_TissueFactor: BioMAP Diversity Plus: 3C Assay for Tissue Factor Biomarker Activity (AID 2282997); conditions: BioMAP 3C HUVEC, tissue factor biomarker readout; actives raise or lower the signal
Outline: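 Tissue factor on primary human umbilical vein endothelium was read by ELISA 24 h after dosing, gain or loss relative to DMSO. Cytotoxicity ran alongside via SRB (0.1%, TCA-fixed, 560 nm).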

[11] = BSK_3C_uPAR: BioMAP Diversity Plus: 3C Assay for Urokinase-type plasminogen activator receptor (uPAR) Biomarker Activity (AID 2282998); conditions: BioMAP 3C HUVEC, uPAR biomarker ELISA; actives raise or lower the signal
Outline: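 Human umbilical vein endothelial primary cells were exposed to test chemical for 24 h. Cell-surface uPAR was then quantified by ELISA, and responses were fitted bidirectionally against DMSO as negative control and baseline.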

[12] = BSK_3C_VCAM1: BioMAP Diversity Plus: 3C Assay for Vascular cell adhesion molecule 1 (VCAM1) Biomarker Activity (AID 2282999); conditions: BioMAP 3C HUVEC, VCAM1 ELISA, cytokine-stimulated; actives raise or lower the signal
Outline: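 Activity fitted in both directions relative to DMSO, with ELISA measurement of the surface marker on primary HUVEC (3C) at 24 h post-treatment; parallel SRB staining (0.1% SRB, TCA-fixed, 560 nm) flagged overt cytotoxicity.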

[13] = read-out: Intercellular Adhesion Molecule 1 (ICAM1), ICAM1 (gene 3383); test: BSK_3C_ICAM1: BioMAP Diversity Plus: 3C Assay for Intercellular Adhesion Molecule 1 (ICAM1) Biomarker Activity (AID 2283003); conditions: primary human endothelial cells (HUVEC); actives raise or lower the signal
Outline: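 Using DMSO as baseline, bidirectional curve fitting was applied to ICAM-1 ELISA signals from HUVEC in the 3C system, measured 24 h after compound addition.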

[14] = target: human Retinoic Acid Receptor beta (RARb), RARB (gene 5915) (UniProt P10826); test: ATG_RARb_TRANS: Attagene TRANS-FACTORIAL HepG2 Assay for human Retinoic Acid Receptor beta (AID 2283004; active = hit-call score of the fitted dose curve at least 0.9, where 1 is the maximum)
Outline: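 Induction of reporter mRNA from a chimeric RARb-Gal4 construct was measured by RT-PCR, FAM labelling, HpaI digestion and capillary electrophoresis. Measurements followed 24 h compound treatment of transiently transfected human HepG2 liver cells, with DMSO as baseline.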

[15] = target: Retinoic acid receptor alpha (Homo sapiens) (UniProt P10276); test: ATG_RARa_TRANS: Attagene TRANS-FACTORIAL HepG2 Assay for human Retinoic Acid Receptor alpha (RARa) (AID 2283005; active = hit-call score of the fitted dose curve at least 0.9, where 1 is the maximum)
Outline: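 Reporter transcripts, measured by RT-PCR with fluorescent labeling and capillary electrophoresis after 24 h dosing, reflect activity of an exogenous human RARa–GAL4 fusion in transiently transfected HepG2. Fitted for increase relative to DMSO.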

[16] = BSK_3C_Proliferation: Cell Proliferation Assessment in the BioMAP Diversity Plus: 3C Assay (AID 2283006); conditions: primary human endothelial cells (HUVEC);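 as to AC50: potency may reflect either rise or fall in cell number versus DMSO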
Outline: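 Measured here: sulforhodamine B (0.1%) staining of TCA-fixed sub-confluent umbilical vein endothelial cultures 48 h post-dosing, absorbance 560 nm. DMSO served as negative control and baseline; both signal gain and loss were modelled.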

[17] = BSK_4H_Eotaxin3: BioMAP Diversity Plus: 4H Assay for Eotaxin 3 Biomarker Activity (AID 2283000); conditions: primary human endothelial cells (HUVEC); actives raise or lower the signal
Outline: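 Human umbilical vein endothelial cells (BSK_4H system) dosed with test chemical; Eotaxin-3 (CCL26) measured by ELISA 24 h after dosing. Bidirectional curve fitting relative to DMSO negative control as baseline.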

[18] = target: human Peroxisome Proliferator-activated Receptor alpha (PPARa), PPARA (gene 5465) (UniProt Q07869); test: ATG_PPARa_TRANS: Attagene TRANS-FACTORIAL HepG2 Assay for human Peroxisome Proliferator-activated Receptor alpha (PPARa) (AID 2283001; active = hit-call score of the fitted dose curve at least 0.9, where 1 is the maximum)
Outline: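 Transfected HepG2 cells treated with test chemical for 24 h. RNA isolated, reverse-transcribed with oligo(dT), PCR-amplified, FAM-labelled and HpaI-digested. Fragments sized by capillary electrophoresis; gain-of-signal fit relative to DMSO.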

[19] = target: Peroxisome proliferator-activated receptor gamma (Homo sapiens) (UniProt P37231); test: ATG_PPARg_TRANS: Attagene TRANS-FACTORIAL HepG2 Assay for human Peroxisome Proliferator-activated Receptor-gamma (PPARg) (AID 2283007; active = hit-call score of the fitted dose curve at least 0.9, where 1 is the maximum)
Outline: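 Twenty-four hours after chemical dosing of transiently transfected HepG2 cells, isolated RNA was converted to cDNA, reporter sequences amplified and 6-FAM-labelled, then HpaI-digested and analysed by capillary electrophoresis. Signal increase against DMSO was fitted.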

[20] = target: human Peroxisome Proliferator-activated Receptor delta (PPARd), PPARD (gene 5467) (UniProt Q03181); test: ATG_PPARd_TRANS: Attagene TRANS-FACTORIAL HepG2 Assay for human Peroxisome Proliferator-activated Receptor delta (PPARd) (AID 2283002; active = hit-call score of the fitted dose curve at least 0.9, where 1 is the maximum)
Outline: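 Transient HepG2 transfection (multiple GAL4-UAS RTUs, chimeric receptor-Gal4); 24 h dosing; total RNA → oligo(dT) RT → PCR → 6-FAM primer extension → HpaI cut → CE. Positive direction vs DMSO.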

Measured: AC50

Sequence of Cellular tumor antigen p53 (Homo sapiens) (P04637 whole entry, looked up, the tested form may be a part): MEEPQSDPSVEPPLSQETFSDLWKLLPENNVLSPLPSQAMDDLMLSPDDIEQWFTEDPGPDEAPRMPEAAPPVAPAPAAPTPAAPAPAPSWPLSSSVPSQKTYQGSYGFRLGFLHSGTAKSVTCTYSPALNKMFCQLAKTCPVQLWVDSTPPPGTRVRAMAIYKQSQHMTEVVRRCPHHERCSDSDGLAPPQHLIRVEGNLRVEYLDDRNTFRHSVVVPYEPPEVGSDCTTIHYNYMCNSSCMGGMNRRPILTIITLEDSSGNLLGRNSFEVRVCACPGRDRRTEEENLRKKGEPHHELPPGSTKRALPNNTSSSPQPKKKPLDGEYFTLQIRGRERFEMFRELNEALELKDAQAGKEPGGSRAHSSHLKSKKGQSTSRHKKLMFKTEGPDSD
Sequence of human Peroxisome Proliferator-activated Receptor delta (PPARd), PPARD (gene 5467) (Q03181 whole entry, looked up, the tested form may be a part): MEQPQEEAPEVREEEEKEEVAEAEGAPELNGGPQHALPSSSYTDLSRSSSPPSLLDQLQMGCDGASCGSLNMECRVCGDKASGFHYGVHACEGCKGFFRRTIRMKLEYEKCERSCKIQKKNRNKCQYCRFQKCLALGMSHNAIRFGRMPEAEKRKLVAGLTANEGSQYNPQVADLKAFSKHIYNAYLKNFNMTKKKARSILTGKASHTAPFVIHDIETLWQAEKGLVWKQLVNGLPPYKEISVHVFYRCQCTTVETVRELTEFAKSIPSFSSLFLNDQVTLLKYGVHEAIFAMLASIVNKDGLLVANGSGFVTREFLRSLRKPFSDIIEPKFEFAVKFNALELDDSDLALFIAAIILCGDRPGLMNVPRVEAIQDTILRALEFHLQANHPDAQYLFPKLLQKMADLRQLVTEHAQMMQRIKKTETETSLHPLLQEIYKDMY
Sequence of Transcriptional activator Myb (Homo sapiens) (P10242 whole entry, looked up): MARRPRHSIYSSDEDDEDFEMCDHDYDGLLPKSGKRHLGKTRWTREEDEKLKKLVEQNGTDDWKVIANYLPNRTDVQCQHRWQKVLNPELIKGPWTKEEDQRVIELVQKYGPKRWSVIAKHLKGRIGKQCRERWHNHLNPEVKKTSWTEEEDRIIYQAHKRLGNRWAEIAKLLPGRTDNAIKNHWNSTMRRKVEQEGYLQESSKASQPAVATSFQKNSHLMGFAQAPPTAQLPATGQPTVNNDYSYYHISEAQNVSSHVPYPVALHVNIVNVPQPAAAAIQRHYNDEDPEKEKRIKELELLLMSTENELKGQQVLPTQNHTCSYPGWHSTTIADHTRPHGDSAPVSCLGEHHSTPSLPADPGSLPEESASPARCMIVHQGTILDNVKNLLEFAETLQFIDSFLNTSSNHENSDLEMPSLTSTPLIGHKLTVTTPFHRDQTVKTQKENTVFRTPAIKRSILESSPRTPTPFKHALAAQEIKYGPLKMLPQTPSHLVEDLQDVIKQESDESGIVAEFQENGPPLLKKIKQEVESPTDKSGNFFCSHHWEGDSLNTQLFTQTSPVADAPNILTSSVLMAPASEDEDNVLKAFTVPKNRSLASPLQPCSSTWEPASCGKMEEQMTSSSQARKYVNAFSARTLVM
Sequence of human Peroxisome Proliferator-activated Receptor alpha (PPARa), PPARA (gene 5465) (Q07869 whole entry, looked up, the tested form may be a part): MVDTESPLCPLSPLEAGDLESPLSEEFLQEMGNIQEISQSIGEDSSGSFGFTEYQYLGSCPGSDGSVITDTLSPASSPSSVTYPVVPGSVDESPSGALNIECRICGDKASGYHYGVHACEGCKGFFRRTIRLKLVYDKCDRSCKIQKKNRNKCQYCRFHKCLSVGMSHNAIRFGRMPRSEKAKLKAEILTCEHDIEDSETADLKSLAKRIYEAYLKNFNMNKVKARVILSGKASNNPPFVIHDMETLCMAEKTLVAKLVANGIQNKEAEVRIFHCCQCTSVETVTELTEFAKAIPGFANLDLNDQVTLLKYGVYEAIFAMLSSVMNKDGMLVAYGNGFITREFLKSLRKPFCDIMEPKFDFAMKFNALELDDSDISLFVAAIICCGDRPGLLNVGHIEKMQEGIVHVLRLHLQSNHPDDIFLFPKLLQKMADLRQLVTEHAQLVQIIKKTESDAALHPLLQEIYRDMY
Sequence of Peroxisome proliferator-activated receptor gamma (Homo sapiens) (P37231 whole entry, looked up): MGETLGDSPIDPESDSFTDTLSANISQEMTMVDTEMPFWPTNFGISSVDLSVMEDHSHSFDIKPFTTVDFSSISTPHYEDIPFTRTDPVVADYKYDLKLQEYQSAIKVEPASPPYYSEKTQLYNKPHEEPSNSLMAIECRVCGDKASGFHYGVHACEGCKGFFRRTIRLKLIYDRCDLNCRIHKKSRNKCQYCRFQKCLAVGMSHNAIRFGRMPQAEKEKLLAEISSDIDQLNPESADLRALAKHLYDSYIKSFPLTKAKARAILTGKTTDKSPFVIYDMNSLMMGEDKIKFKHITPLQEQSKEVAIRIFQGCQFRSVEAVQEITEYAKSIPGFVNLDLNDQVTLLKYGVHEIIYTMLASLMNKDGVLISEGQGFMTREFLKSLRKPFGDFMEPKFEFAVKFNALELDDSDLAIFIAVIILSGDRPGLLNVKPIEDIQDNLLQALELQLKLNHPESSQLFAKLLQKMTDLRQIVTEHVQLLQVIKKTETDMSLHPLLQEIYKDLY
Sequence of human Retinoic Acid Receptor beta (RARb), RARB (gene 5915) (P10826 whole entry, looked up, the tested form may be a part): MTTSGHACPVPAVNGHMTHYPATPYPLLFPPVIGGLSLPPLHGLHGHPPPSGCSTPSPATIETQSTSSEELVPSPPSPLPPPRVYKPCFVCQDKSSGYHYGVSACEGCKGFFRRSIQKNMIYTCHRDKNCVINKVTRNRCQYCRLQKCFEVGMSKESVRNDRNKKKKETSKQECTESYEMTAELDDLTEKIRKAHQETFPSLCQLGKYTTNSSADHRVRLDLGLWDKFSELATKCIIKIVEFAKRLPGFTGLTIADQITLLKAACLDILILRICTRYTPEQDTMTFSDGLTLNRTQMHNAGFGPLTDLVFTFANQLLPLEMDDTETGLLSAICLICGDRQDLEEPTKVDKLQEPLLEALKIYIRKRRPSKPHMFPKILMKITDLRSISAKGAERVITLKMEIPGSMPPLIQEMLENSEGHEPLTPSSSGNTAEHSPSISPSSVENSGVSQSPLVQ
Sequence of Myc proto-oncogene protein (Homo sapiens) (P01106 whole entry, looked up): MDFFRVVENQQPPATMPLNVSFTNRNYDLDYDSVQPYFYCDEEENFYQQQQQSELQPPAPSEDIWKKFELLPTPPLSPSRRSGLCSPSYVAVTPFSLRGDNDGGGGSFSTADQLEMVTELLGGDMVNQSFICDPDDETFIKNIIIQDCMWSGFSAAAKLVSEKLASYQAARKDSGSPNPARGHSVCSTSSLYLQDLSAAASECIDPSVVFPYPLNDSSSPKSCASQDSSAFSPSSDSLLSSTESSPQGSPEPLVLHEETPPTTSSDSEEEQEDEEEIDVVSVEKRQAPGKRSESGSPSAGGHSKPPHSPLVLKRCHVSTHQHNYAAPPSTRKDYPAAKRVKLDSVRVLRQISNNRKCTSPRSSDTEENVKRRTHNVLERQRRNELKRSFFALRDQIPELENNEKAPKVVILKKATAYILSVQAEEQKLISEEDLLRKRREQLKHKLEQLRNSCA
Sequence of Nuclear respiratory factor 1 (Homo sapiens) (Q16656 whole entry, looked up): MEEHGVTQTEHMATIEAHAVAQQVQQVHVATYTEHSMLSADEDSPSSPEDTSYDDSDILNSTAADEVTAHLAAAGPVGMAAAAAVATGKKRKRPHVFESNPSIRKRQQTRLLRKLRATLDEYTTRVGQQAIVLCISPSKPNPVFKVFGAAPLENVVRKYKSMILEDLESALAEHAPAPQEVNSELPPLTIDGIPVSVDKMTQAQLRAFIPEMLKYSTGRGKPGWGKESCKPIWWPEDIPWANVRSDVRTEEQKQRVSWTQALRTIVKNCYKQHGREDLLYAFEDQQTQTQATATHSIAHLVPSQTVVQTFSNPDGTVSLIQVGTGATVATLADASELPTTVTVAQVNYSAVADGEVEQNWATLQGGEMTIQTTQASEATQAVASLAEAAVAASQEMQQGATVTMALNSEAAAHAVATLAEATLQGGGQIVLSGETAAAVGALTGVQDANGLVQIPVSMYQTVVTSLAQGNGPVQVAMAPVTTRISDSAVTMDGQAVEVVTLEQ
Sequence of Retinoic acid receptor alpha (Homo sapiens) (P10276 whole entry, looked up, the tested form may be a part): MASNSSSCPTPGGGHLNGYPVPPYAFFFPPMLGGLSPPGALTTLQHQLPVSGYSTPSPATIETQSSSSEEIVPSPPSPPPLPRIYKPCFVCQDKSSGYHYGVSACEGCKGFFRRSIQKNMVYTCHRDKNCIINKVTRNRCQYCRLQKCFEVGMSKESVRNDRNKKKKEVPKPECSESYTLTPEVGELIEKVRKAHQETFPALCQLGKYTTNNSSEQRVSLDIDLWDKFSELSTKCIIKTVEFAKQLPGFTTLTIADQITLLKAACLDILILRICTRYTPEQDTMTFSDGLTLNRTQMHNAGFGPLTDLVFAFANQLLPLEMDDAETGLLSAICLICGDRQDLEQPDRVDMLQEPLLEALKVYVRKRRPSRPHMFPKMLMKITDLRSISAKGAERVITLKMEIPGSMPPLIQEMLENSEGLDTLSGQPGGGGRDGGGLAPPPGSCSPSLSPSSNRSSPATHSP
Sequence of Nuclear receptor subfamily 4 group A member 2 (Homo sapiens) (P43354 whole entry, looked up, the tested form may be a part): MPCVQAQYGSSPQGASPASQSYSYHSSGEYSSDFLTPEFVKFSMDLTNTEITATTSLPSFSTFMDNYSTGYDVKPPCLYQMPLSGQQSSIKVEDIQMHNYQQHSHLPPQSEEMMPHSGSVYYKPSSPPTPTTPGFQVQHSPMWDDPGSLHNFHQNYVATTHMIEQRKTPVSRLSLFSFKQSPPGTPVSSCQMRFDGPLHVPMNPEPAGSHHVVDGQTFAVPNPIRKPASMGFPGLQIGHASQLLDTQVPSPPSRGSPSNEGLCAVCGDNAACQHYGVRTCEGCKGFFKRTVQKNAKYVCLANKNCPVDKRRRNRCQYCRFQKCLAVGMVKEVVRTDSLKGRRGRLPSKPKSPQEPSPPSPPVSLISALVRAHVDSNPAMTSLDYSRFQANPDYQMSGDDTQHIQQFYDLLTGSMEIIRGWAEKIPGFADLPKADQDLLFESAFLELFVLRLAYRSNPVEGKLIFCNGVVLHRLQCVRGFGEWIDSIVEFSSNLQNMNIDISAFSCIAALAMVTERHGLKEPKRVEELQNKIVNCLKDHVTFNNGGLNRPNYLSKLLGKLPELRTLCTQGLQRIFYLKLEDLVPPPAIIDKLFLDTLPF

CNC(=O)Oc1cccc2ccccc12
active: [4] 74.5 µM | [7] 15.6 µM | [8] 50 µM | [16] 22.9 µM
not listed: [17] | [18] | [19] | [20]
inactive: all other assays above

CCCCOCN(C(=O)CCl)c1c(CC)cccc1CC
active: [7] 0.547 µM | [10] 16 µM | [11] 31.2 µM | [12] 27.4 µM | [17] 36.1 µM | [13] 32.2 µM | [16] 28.2 µM | [19] 1.38 µM
not listed: [14] | [15] | [20]
inactive: all other assays above

Nc1c(Cl)c(F)nc(OCC(=O)O)c1Cl
not listed: [18] | [20]
inactive: all other assays above

CCCCC(O)(Cn1cncn1)c1ccc(Cl)cc1Cl (centres undefined)
active: [7] 20.8 µM | [8] 62.5 µM | [11] 36.5 µM | [16] 26.2 µM
not listed: [14] | [15] | [17] | [18]
inactive: all other assays above

COc1ccc(-c2ccccc2)cc1NNC(=O)OC(C)C
active: [7] 6.71 µM | [8] 0.882 µM | [19] 50 µM
not listed: [15] | [17] | [18] | [20]
inactive: all other assays above

N#CN=C1SCCN1Cc1ccc(Cl)nc1
active: [7] 50 µM
not listed: [14]
inactive: all other assays above

COP(=O)(OC)O/C(C)=C/C(=O)N(C)C
not listed: [14] | [15] | [17]
inactive: all other assays above
